An excerpt weighted towards active compounds, which were near 19% of everything screened.
HepG2 tox: kills HepG2 cells in TGF-b inhibitor counter-screen; HepG2 CAGA-GFP viability, ATP luminescence, 18 h; Potency, µM (series often up to 46.1 µM), actives largely listed as cytotoxic; 0.76% of 410,000 active
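HepG2 CAGA-GFP cells (1000/well, DMEM with 1% FBS) received compound, then TGF-beta at 500 pg/mL final, and were incubated 18 hours at 37 degrees C. Viability was read by CellTiter-Glo luminescence. Media-only wells were set as complete cell-killing and DMSO as no toxicity.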
TDP1 inh: inhibitors of human tyrosyl-DNA phosphodiesterase TDP1; 0.28% of 350,000 active; Potency, µM (titrated, usually from 130 µM), most hits filed as inhibitors; Q9NUW8; AID 485290; recombinant TDP1, AlphaScreen DNA substrate cleavage; further: nearly all actives have a fitted effect of over 40% in size
Target sequence (Q9NUW8 whole entry, looked up): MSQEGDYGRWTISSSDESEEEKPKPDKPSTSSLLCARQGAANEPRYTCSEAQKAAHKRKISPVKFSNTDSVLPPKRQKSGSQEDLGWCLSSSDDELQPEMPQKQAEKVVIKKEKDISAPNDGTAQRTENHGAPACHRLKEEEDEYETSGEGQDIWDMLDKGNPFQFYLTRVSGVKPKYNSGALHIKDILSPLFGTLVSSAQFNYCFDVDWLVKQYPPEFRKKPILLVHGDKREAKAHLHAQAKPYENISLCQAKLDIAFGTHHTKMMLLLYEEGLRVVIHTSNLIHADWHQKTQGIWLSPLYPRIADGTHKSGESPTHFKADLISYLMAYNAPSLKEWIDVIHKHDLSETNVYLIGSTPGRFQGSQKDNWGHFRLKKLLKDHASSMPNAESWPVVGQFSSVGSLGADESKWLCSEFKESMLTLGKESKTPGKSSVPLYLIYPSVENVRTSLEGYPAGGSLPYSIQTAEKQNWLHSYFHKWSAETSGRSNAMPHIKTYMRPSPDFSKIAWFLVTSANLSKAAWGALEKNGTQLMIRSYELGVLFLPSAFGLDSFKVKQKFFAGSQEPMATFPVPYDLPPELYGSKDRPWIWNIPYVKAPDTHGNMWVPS
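Enzyme-compound mixtures sat 15 min at room temperature, followed by a 5 min reaction with 15 nM final substrate and 10 min with AlphaScreen beads. Recombinant human Tdp1 was used at 1 nM final.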
TDP1 cell noCPT: qHTS for Inhibitors of human tyrosyl-DNA phosphodiesterase 1 (TDP1): qHTS in cells in absence of CPT | DT40 Tdp1-/- hTDP1 cells, no CPT, ATP luminescence, 48 h | AID 686978, 2013 | 15% of 420,000 active | Potency, µM (doses to about 46.2 µM), hits mostly inhibitors; further: nearly all actives have a fitted effect of over 55% in size
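Chicken DT40 Tdp1-/- cells complemented with human TDP1, screened without camptothecin (DMSO vehicle only), 400 cells/well. Compounds pin-transferred, cells incubated at 37 °C for at least 48 hr. Growth read as ATP-dependent luminescence (CellTiter-Glo, 30 min at RT).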
DT40 TDP1 CPT: growth inhibition of DT40 Tdp1-/-;hTDP1 cells with camptothecin (screen for TDP1 inhibitors); chicken DT40 Tdp1-/-;hTDP1 cells + 20 nM CPT, ATP luminescence, 48 h; Potency, µM (top dose mostly 46.2 µM), most hits filed as inhibitors; 12% of 420,000 active; further: nearly all actives have a fitted effect of over 55% in size
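Chicken DT40 Tdp1-/- cells complemented with human TDP1, 400 cells/well, exposed to compounds plus 20 nM camptothecin for at least 48 h at 37 C; viability read as ATP content by CellTiter-Glo luminescence.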
TGFb SMAD3 inh: inhibitors of TGF-b signaling. HepG2 CAGA-GFP TGF-b/SMAD3 reporter, GFP fluorescence, 18 h; TGF-beta stimulated, 500 pg/mL final. Potency, µM (titrated, usually from 46.1 µM), hits mostly inhibitors. 1.2% of 410,000 active; further: nearly all actives have a fitted effect of over 65% in size
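Inhibition of TGF-beta-driven CAGA-GFP reporter expression in HEPG2 cells is measured by cellular GFP fluorescence after 18 h stimulation with 500 pg/mL recombinant TGF-beta in 1% FBS medium at 37 degrees C.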
IL1B secr inh: inflammasome signaling inhibition, IL-1 beta readout; THP-1 LPS/ATP IL-1B secretion, AlphaLISA, 16 h; active compounds read low; activity change, % at 57.5 µM; 4.7% of 360,000 active; in the data active means activity change below about -50%; inconclusive means mostly about -30% to -49%
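THP-1 cells pretreated 1 hr with compounds (up to 57.5 uM final), then stimulated with LPS (250 ng/mL final) plus ATP (1.25 mM final); secreted IL-1B measured by AlphaLISA after 16 hr, decreased signal indicating inhibition.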
A number is an active result; i = inactive; ? = inconclusive; nt = no result given; [ ] = remark or other dose. Unless noted, the call rests on the fitted dose curve; in most records, active means well fitted curve in the direction sought with a large enough effect; inconclusive means small, poorly fitted or top-dose-only effect, or another doubt; inactive means no such curve, though single readings can be large; an effect the other way counts as inactive or inconclusive.

SMILES	HepG2 tox	TDP1 inh	TDP1 cell noCPT	DT40 TDP1 CPT	TGFb SMAD3 inh	IL1B secr inh
N#CCCN(Cc1ccccc1)S(=O)(=O)c1cccs1	i	nt	i	i	i	i
Cc1cc(NC(=S)NC(=O)/C=C/c2ccc(S(=O)(=O)N3CCOCC3)cc2)ccc1Br	i	i	14.6µM	?	i	-87.8
COc1ccccc1CC1(C)C(=O)Nc2ccc(S(=O)(=O)NC3CCCCC3)cc21 (stereo not given)	i	nt	?	20.6µM	i	i
O=C(Nc1ccc(C(=O)N2CCCCC2)cc1)c1ccc(Br)cc1	i	i	?	i	i	i
CCOC(=O)C1CCN(C(=O)Cn2c(=O)oc3cc(S(=O)(=O)N4CCCC4)ccc32)CC1	i	nt	i	i	i	i
C[C@@H]1COC(=O)[C@H](NC(=O)OCC2c3ccccc3-c3ccccc32)C/C=C\C[C@@H](CC(=O)N[C@H](CO)Cc2ccccc2)C(=O)N1	i	i	21µM	18µM	i	i
CCOc1ccc(-n2c(=O)c3sccc3n(CC(=O)NCC3CCCO3)c2=O)cc1 (stereo not given)	i	i[0.0935 µM]	i	i	i	i
CCCCC1=CC2=C(c3ccco3)C(=O)C(C)(OC(=O)c3ccc(OC)cc3)C(=O)C2=CN1CCOC (stereo not given)	i	i[12.3 µM]	i	i	i	i
Cc1cccc2cc(CN(Cc3ccccc3)C(=S)NCCCN(C)C)c(=O)[nH]c12	i	i	?	?	i	-85
COc1cccc(NS(=O)(=O)c2ccc3[nH]cc(C(=O)NC4CCCCC4)c(=O)c3c2)c1	i	i	18µM	18µM	?	nt
C=CCn1c(SCC(=O)c2ccc(O)c(O)c2)nnc1-c1cccc(Cl)c1	i	i	15µM	15µM	?	i
COC(=O)c1ccc(/C=C2/SC(=S)N(CCC(=O)NCCCN3CCOCC3)C2=O)cc1	i	nt	?	?	i	-57
Cn1cnnc1Sc1ccc(CN2CCOc3ccc(C4=CCCCC4)cc3C2)o1	nt	nt	?	i[9.04 µM]	nt	nt
Cc1cc(C(=O)OC(C(=O)Nc2cccc(C(F)(F)F)c2)c2ccccc2)c(C)o1 (stereo not given)	i	i	21µM	?	?	i
COc1cccc(NC(=O)CCc2nc(-c3cc(OC)c(OC)c(OC)c3)no2)c1	i	i	16µM	18µM	i	nt
CCCCN(CCCC)CCNC(=O)Cn1nc(C)n2c(cc3sccc32)c1=O	i	i	?	?	i	nt
CC(C)(C)c1ccc(-n2ncc3c2CCCC3NC(=O)c2csnn2)cc1 (stereo not given)	i	i	12µM	?	i	i
COc1cc2c(cc1OC)C(=O)N1[C@H]3c4cc(Cl)ccc4OC[C@@H]3[C@H](c3ccccc3)[C@]1(C)C(=O)N2	i	i	18µM	21µM	?	-50
Cc1ccc(S(=O)(=O)c2nc(S(C)(=O)=O)sc2N2CCC3(CC2)OCCO3)cc1	i	i	?	i	i	?
CC(CNC(=O)c1cc(-c2ccccc2)n[nH]1)c1ccccc1 (stereo not given)	i	i	?	?	i	nt
Cc1ccc(NC(=O)C(=O)NCc2ccc(/C=C(/C#N)C(=O)NCc3cccnc3)o2)cc1	i	i	i	?	i	i
CCc1ccc(Sc2cc(C(=O)NCc3cccc(OC)c3)c3ccccc3n2)cc1	i	i	?	16.4µM	i	nt
CCc1cccc(N(C(=O)c2csnn2)C(C(=O)NC(C)(C)C)c2ccccn2)c1 (stereo not given)	i	i	i	i	i	-56
CC1=C(C(=O)Nc2cccnc2)C(c2ccc(F)cc2)n2nc(SCc3ccccc3)nc2N1 (stereo not given)	i	i	i	i	i	nt
Cc1nn(Cc2c(F)c(F)c(F)c(F)c2F)c(C)c1NC(=O)c1ccc(COc2ccccc2Cl)cc1	i	i	1.5µM	?	?	i
SMILES	HepG2 tox	TDP1 inh	TDP1 cell noCPT	DT40 TDP1 CPT	TGFb SMAD3 inh	IL1B secr inh
COc1ccc(OCc2cc(C(=O)NCCN3CCCC(O)C3)no2)c(Cl)c1 (stereo not given)	i	i	i	i	i	i
CCN1CCN(CCC(=O)Nc2cc(C)ccc2C)CC1	i	i	i	i	i	i
Cc1nn(C)c(C)c1CCC(=O)N1CCCC(Nc2ccc(C(C)C)cc2)C1 (stereo not given)	i	i	i	i	i	i
CCCSCCCNC(=O)CN1C(=O)COc2ccc(S(=O)(=O)N3CCC(C)CC3)cc21	i	i	nt	nt	i	nt
COc1cccc(N(C(=O)c2nc3nccc(C)n3n2)c2nc3ccccc3s2)c1	i	i	?	?	i	-92
CC(C)C[C@@H](CN1CCC[C@@H]1CN1C(=O)C(=O)NC[C@@H]1Cc1ccccc1)N1C[C@H](Cc2ccc(O)cc2)N(CC2CCCCC2)C(=O)C1=O	i	nt	?	?	?	-75.0
O=C(CCCn1c(=S)[nH]c2ccccc2c1=O)N1CCN(c2cccc(Cl)c2)CC1	i	i	18µM	16µM	?	i
CC1=C(C(=O)OC2CCCCCC2)C(c2cccc(Cl)c2)CC(=O)N1 (stereo not given)	i	i	18µM	18µM	?	nt
CCOC(=O)N(C)c1c(CC)nc2c(OCCOc3ccccc3)cccn12	i	nt	16µM	?	i	i
COc1ccc(-c2n[nH]c3c2C(c2ccc(O)cc2)N(c2ccc(Br)cc2)C3=O)cc1 (stereo not given)	i	i	?	18.4µM	?	nt
CNC(=O)NC(=O)C(NC1CCCc2ccccc21)c1ccccc1 (stereo not given)	i	i	i	i	i	i
O=C(CSc1nnc(-c2cccc(Cl)c2)o1)N1CCc2ccccc21	i	i	i	i	i	nt
CCCn1c(SCC(=O)N2CCc3ccccc32)nnc1-c1ccco1	i	i	i	?	i	i
Fc1ccc2[nH]c3c(c2c1)CN(C(=S)NCc1ccccc1)CC3	i	i	?	i	?	-89
O=S(=O)(c1cccc(O)c1)N1CCN(S(=O)(=O)c2c(F)cccc2F)CC1	nt	i	nt	nt	nt	nt
CCCn1nc(C(=O)NC2CC2)c2ccccc2c1=O	i	i	i	i	i	i
CN(C)C(=O)COC(=O)c1ccccc1OCC(=O)Nc1ccc(Br)cc1	i	nt	?	?	i	nt
Oc1cccc(/C=C/c2ccc3cccc(O)c3n2)c1	i	nt	16µM	18µM	?	i
COc1ccc(-n2ncc(C(C)NS(=O)(=O)c3cc(C)sc3C)c2C)cc1 (stereo not given)	i	nt	16µM	?	i	i

Compound activity (PubChem BioAssay)
